The values that follow come from PubChem BioAssay AID540256 (National Center for Advancing Translational Sciences (NCATS), 2011).

SMILES strings stand for the structures. Hit rate of the full screen: of about 300,000 compounds, about 3,700 (1.2%) were called active. Where a call stands in place of a potency, no number is given. Inconclusive results (about 20%) are left out. This is one part of a sample in which actives are shown more often than they occur. The call rests on the fitted dose curve; tested in HEK293 cells.
Potency means the concentration at half of the fitted maximal effect.

A short description of the assay: qHTS for Inhibitors of binding or entry into cells for Lassa Virus. Further: nearly all actives have a fitted effect of over 50% in size. The settings on record: Lassa virus pseudotype entry inhibition, cell reporter; series mostly up to 37.9 µM. In general terms: In qHTS, concentration-response curves come from the screen itself.
On to `Cc1cccc(N2CCN(C(=O)CCn3c(=O)c4cccn4c4cccnc43)CC2C)c1` (centres undefined), for which the Potency was 7.94 µM (active).
For `O=C(/C=C/c1cccc([N+](=O)[O-])c1)OCC(=O)N1CCOCC1`, the Potency result is “inactive”.
As to `CCC(=O)c1ccc(OC(=O)/C=C/c2cc(OC)c(OC)c(OC)c2)cc1`, the Potency entry is “inactive”.
For the compound `CCn1cc(C(=O)NCc2ccccc2)c(=O)c2cc(S(=O)(=O)N3CCCCC3)ccc21`, the Potency result was “inactive”.
`COc1ccc(CNC(=O)CN2C(=O)c3ccccc3S2(=O)=O)cc1`: the Potency result was “inactive”.
For `O=C1c2ccccc2C(=O)c2c1cccc2N1CCN(C/C=C/c2ccccc2)CC1`, the Potency result is “inactive”.
`Cc1cccc(N2CCN(C(=O)CCSCc3ccccc3F)CC2)c1C`: the Potency result is “inactive”.
For the compound `COc1cccc(/C(C)=N/Nc2ncc(Cl)cc2Cl)c1`, the Potency entry is “inactive”.
For `CCOC(=O)C1CCN(C(=O)C2CCCN(S(=O)(=O)c3ccc(OC)c(Cl)c3)C2)CC1` (centres undefined) the value was “inactive”.
On to `CCC(C(=O)NC1CCCC1)N(C(=O)c1snc(C(N)=O)c1N)c1ccc2c(c1)OCCO2` (centres undefined), for which the Potency result is “inactive”.
`COc1ccc(C(=O)OCc2cc(=O)n3ccsc3n2)cc1F`: the Potency entry is “inactive”.
Next, `O=C(Nc1nc2ccc([N+](=O)[O-])cc2s1)c1ccncc1`: “inactive”; `CCc1nn(CCCC(=O)Nc2ccc(C)c(C)c2)c(=O)c2cc3occc3n12`: “inactive”.
Turning to `Cn1c(C(=O)NCCN2CCc3ccccc3C2)cc2c(=O)[nH]c3ccccc3c21`, the Potency was 0.92 µM (active).
`CC(=NNC(=O)c1ccc2nc[nH]c2c1)c1ccc(Br)cc1`: the Potency result is “inactive”.
For `Cc1ccc(NC(=O)c2ccc(CSc3ncnc4nc[nH]c34)cc2)c(C)c1` the value was 17.8 µM (active); for `Cc1ccc(-c2csc(NC(=O)c3cnccn3)n2)cc1C`, “inactive”; for `Cc1ccc(-n2c(SCC(=O)Nc3ncc(Cl)cc3Cl)nc3ccccc32)cc1`, 0.291 µM (active).
Regarding `COC(=O)Cc1nc2c(N)nc(N)nc2[nH]c1=O`, the Potency entry is “inactive”.
Consider `CCOc1cc(C(=O)NCCc2csc3nc(-c4ccc(C)cc4)nn23)cc(OCC)c1OCC`, for which the Potency entry is “inactive”.
Regarding `COc1ccc(C2NCCCC2c2ccccc2)cc1` (centres undefined), the Potency entry was “inactive”.
Take `COc1cc(/C=C2\SC(=S)N(Nc3ncc(C(F)(F)F)cc3Cl)C2=O)cc(OC)c1OC`: the Potency result is “inactive”.
In the case of `CN(O)C(=S)c1ccccc1`, the Potency was 6.31 µM (active).
In the case of `Cc1ccc(-n2cnc3cc(C(=O)NCCC4=CCCCC4)ccc32)cc1Cl`, the Potency entry was “inactive”.
Next, `CCN1CCC2(CC1)N=C(c1ccc(F)cc1)C(=S)N2C(=O)c1ccc(C)cc1`: 8.91 µM (active).
Regarding `S=C(NN=C1CCN(Cc2ccccc2)CC1)NC1CCCCC1`, the Potency result was “inactive”.
Regarding `COc1cccc(/C=N/Nc2ncc(C(F)(F)F)cc2Cl)c1O`, the Potency was 7.94 µM (active).
Regarding `COc1cc(Cl)c(C)cc1NC(=O)CN1CCCCCC1`, the Potency entry was “inactive”.
Take `O=C(CN1CCSc2ccccc21)N1CCN(c2ccccc2)CC1`: the Potency entry is “inactive”.
On to `O=C(c1ccc(F)c(S(=O)(=O)N2CCOCC2)c1)N(CCc1ccccc1)Cc1ccccc1`, for which the Potency entry is “inactive”.
As to `O=C(Nc1ncccc1O)c1ccc(C(=O)c2ccccc2)cc1`, the Potency result is “inactive”.
Consider `CNC(=S)N1CCN(c2ccccn2)CC1`, for which the Potency entry is “inactive”.
As for `O=C(N/C(=C/c1ccc(Cl)cc1)C(=O)N1CCCCC1)c1ccco1`, the Potency entry was “inactive”.
`CN(C)S(=O)(=O)c1cccc(NC(=O)COC(=O)c2cc(=O)[nH]c(=O)[nH]2)c1`: the Potency result is “inactive”.
With `Cc1ccc(C(=O)NC2CCC2)cc1-c1ccc(C(=O)NCC2CC2)cc1`, the Potency is 11.2 µM (active).
Take `C=CCN(CC=C)S(=O)(=O)c1ccc(C(=O)Nc2nc3c(s2)CCc2ccccc2-3)cc1`: the Potency was 3.16 µM (active).
On to `Cc1ccc(-c2cc(C(=O)NC3CCN(Cc4ccccc4)CC3)c3ccccc3n2)cc1`, for which the Potency entry is “inactive”.
Turning to `CN(Cc1cnccn1)C(=O)c1cc(COc2cccc(C(F)(F)F)c2)on1`, the Potency result was “inactive”.
As for `COc1ccc(C(=O)N2CCN(c3ccc(C(C)=O)cc3F)CC2)cc1S(=O)(=O)NC1CC1`, the Potency entry is “inactive”.
For `Cc1ccccc1CS(=O)(=O)CC1Nc2ccc(C(=O)NCc3ccc(Cl)cc3)cc2NC1=O` (centres undefined), the Potency result is “inactive”.
Regarding `CN(C)S(=O)(=O)c1cccc(NC(=S)N/N=C/C(=O)c2ccccc2)c1`, the Potency result is “inactive”.
`Oc1cc2c(cc1O)CN(C(=S)NCCc1ccc(Cl)cc1)CCC2`: the Potency was 11.6 µM (active).
As for `COc1ccc(/C=C2\CCCC3C2=NN(C(=O)c2scnc2C)C3c2ccc(OC)cc2)cc1` (centres undefined), the Potency was 1.03 µM (active).
Next, `O=C1CCc2cc(S(=O)(=O)Nc3ccc(C(F)(F)F)cc3)cc3c2N1CC3`: “inactive”; `COc1ccc(C(=O)C(C)OC(=O)c2cccc(S(=O)(=O)Nc3c(C)n(C)n(-c4ccccc4)c3=O)c2)cc1` (centres undefined): “inactive”; `CCc1nnc(SCc2c(F)cccc2Cl)c2cc3sccc3n12`: “inactive”.
Next, `O=C(Cc1ccc(S(=O)(=O)N2CCOCC2)s1)Nc1ccc(Br)c(C(F)(F)F)c1`: “inactive”.
`CCOc1ccc(Br)cc1S(=O)(=O)Nc1ccc(S(=O)(=O)Nc2cc(C)on2)cc1`: the Potency result was “inactive”.
`CC(Sc1nc2ccccc2c(=O)n1Cc1ccco1)C(=O)c1ccccc1` (centres undefined): the Potency was 4.11 µM (active).
For `O=C(CSc1nnc(COc2ccc(Cl)cc2)n1Cc1ccco1)N1CCNC1=O`, the Potency result was “inactive”.
With `Cc1ccc(OCC(=O)NNC(=S)NCc2ccccc2)cc1`, the Potency entry was “inactive”.
With `N/C(=N\OC(=O)Nc1ccc(Cl)c(Cl)c1)c1ncc(C(F)(F)F)cc1Cl`, the Potency entry is “inactive”.
As to `O=C(COC(=O)c1ccc(Oc2ccccc2)cc1)Nc1nnc(-c2ccccc2)o1`, the Potency result was “inactive”.
Next, `Cc1ccc(S(=O)(=O)N(CC(=O)Nc2cccc([N+](=O)[O-])c2)Cc2ccc(Cl)cc2)cc1`: “inactive”; `Brc1ccc(-c2csc(N/N=C/c3ccc4c(c3)OCO4)n2)cc1`: “inactive”.
Next, `Cc1ccc(NC(=O)C2CC2)cc1S(=O)(=O)N1CCOCC1`: “inactive”; `COc1cc2c(cc1OC)CN(C(C)C(=O)Nc1cccc(S(=O)(=O)N3CCOCC3)c1)CC2` (centres undefined): “inactive”; `Cc1ccc(Nc2c(O)nc[nH]c2=O)cc1C`: “inactive”.
With `COC(=O)c1ccc(NS(=O)(=O)c2cc3c4c(c2)C(C)C(=O)N4CCC3)cc1` (centres undefined), the Potency entry is “inactive”.
With `O=C(Nc1ccc(O)cc1)c1ccc(NC(=O)c2ccco2)cc1`, the Potency result is “inactive”.
In the case of `COc1ccc(COC(=O)N/N=C(\C)CC(=O)Nc2ccc(Cl)cc2)cc1`, the Potency is 0.141 µM (active).
For `CN(C)S(=O)(=O)c1ccc(N2CCCC2)c(C(=O)Nc2ccc(Br)cc2F)c1`, the Potency entry is “inactive”.
Consider `Cc1cc(C2=NNC(=Nc3ccc(S(=O)(=O)N4CCOCC4)cc3)SC2)c(C)n1CC1CCCO1` (centres undefined), for which the Potency entry is “inactive”.
In the case of `COc1ccc(/C=C2\SC(=O)N(CCC(=O)NC3CCS(=O)(=O)C3)C2=O)cc1` (centres undefined), the Potency entry is “inactive”.
Regarding `O=C1NC(=O)C(CCc2ccccc2)(c2ccccc2)N1` (centres undefined), the Potency entry was “inactive”.
For `CCC(CC)C(=O)N1CCc2cc(OC)c(OC)cc2C1COc1ccc(F)cc1` (centres undefined), the Potency entry is “inactive”.
As for `O=C(COc1ccccc1F)Nc1nc(-c2ccccn2)cs1`, the Potency entry was “inactive”.
Consider `Fc1cc(Br)ccc1NC(=S)Nc1cccnc1`, for which the Potency result is “inactive”.
Consider `CCCC(O)(c1ccccc1)C(c1ccccc1)c1ccccn1` (centres undefined), for which the Potency result was “inactive”.
With `Cc1ccccc1CCNC(=O)C1CCC(=O)N(Cc2ccc(Cl)cc2)C1` (centres undefined), the Potency result was “inactive”.
With `COc1cc(Nc2nccc(-c3cnn4ncccc34)n2)cc(OC)c1`, the Potency is 2.5 µM (active).
For `CCc1c(Nc2ccccc2Cl)nc(N)[nH]c1=O`, the Potency result is “inactive”.
As to `O=C(NCCSCc1ccccc1)c1ccc(Cl)c(S(=O)(=O)N2CCOCC2)c1`, the Potency entry was “inactive”.
On to `O=C(CN1C(=O)c2ccccc2S1(=O)=O)NC1CCCCC1`, for which the Potency entry is “inactive”.
With `c1ccc2c(NC3C4CC5CC(C4)CC3C5)nc(N3CCOCC3)nc2c1` (centres undefined), the Potency entry was “inactive”.
Consider `O=C(CC(=O)Nc1ccc(Cl)c(Cl)c1)N/N=C/c1ccc(O)cc1`, for which the Potency entry was “inactive”.
`NS(=O)(=O)c1ccc(Nc2nc(-c3ccccc3)cs2)cc1`: the Potency result is “inactive”.
Next, `CCOc1ccc(-c2cc(C(=O)N/N=C/c3ccc(O)cc3)c3ccccc3n2)cc1`: 1.41 µM (active); `O=C(Nc1cccc(Br)c1)C1CC(=O)N(C2CCCC2)C1` (centres undefined): “inactive”; `Cc1cccc(C(=O)N[C@H](C(=O)NCc2cccs2)C(C)C)c1`: “inactive”.
Consider `O=c1[nH]c(CCl)nc2cc(-c3ccc(Cl)cc3)sc12`, for which the Potency was 10 µM (active).
As for `O=C(NCCc1ccc(Cl)cc1)c1ccc2c(c1)N(Cc1ccc(F)cc1)C(=O)CS2`, the Potency result was “inactive”.
For the compound `OC1CCCN(c2ncnc3c2nnn3Cc2c(F)cccc2Cl)C1` (centres undefined), the Potency was 6.31 µM (active).
Consider `NC(=S)NN=C1CCCC(C(F)(F)F)C1` (centres undefined), for which the Potency entry was “inactive”.
Regarding `O=C(Nc1ccc(-c2nc3cc(NC(=O)c4ccccc4Cl)ccc3o2)cc1)c1ccccc1Cl`, the Potency entry was “inactive”.
With `Cc1cc(NC(=O)CCC(=O)N(CC(=O)NCC2CCCO2)c2ccccc2C)no1` (centres undefined), the Potency result is “inactive”.
Take `O=C(CN1CCN(c2ccccn2)CC1)N1CCc2ccccc21`: the Potency entry is “inactive”.
In the case of `CC1CCN(C2=NC(=O)/C(=C/c3ccc(O)cc3)S2)CC1`, the Potency entry was “inactive”.
On to `O=C(O)CN1CCN(C(c2ccccc2)c2ccccc2)CC1`, for which the Potency entry was “inactive”.
For the compound `CC(=O)OC1CCC2(C)C(=CCC3C4CC(=O)N(O)C(=O)C4(C)CCC32)C1` (centres undefined), the Potency entry was “inactive”.
Consider `COc1ccc(C(C(=O)NC2CCCCC2)N(C(=O)c2snc(C(N)=O)c2N)c2ccccc2OC)cc1` (centres undefined), for which the Potency is 10 µM (active).
Turning to `CCOc1ccc(C(=O)CCC(=O)NC2=NCCS2)cc1`, the Potency result was “inactive”.
For the compound `COc1ccccc1OCc1nc2ccccc2s1`, the Potency was 10 µM (active).
As to `O=C(CN1C(=O)NC2(CCCCC2)C1=O)NCCc1c[nH]c2ccccc12`, the Potency result was “inactive”.
Take `Fc1ccc(-c2nc(Nc3cccc(Cl)c3)nc3c2COc2ccccc2-3)cc1`: the Potency result is “inactive”.
Next, `O=C(CC(O)(C(F)(F)F)C(F)(F)F)Nc1ccc(Cl)c(Cl)c1`: 4.61 µM (active); `CCN(CC)S(=O)(=O)c1ccc2c(c1)c(=O)c(C(=O)N1CCN(c3cccc(Cl)c3)CC1)cn2C`: “inactive”.
Regarding `CC(Nc1nc(N2CCOCC2)nc2ccccc12)c1ccccc1` (centres undefined), the Potency entry was “inactive”.
`CC(C)(C)C(=O)Nc1cccc(-c2ccc[nH]2)n1`: the Potency entry is “inactive”.
